According to PubChem BioAssay AID485344 (National Center for Advancing Translational Sciences (NCATS), 2010):
In all, about 340,000 compounds went through this assay and about 6,900 (2%) were called active. This excerpt belongs to a sample that is enriched for actives. Unmarked numbers belong to inactive results. No stated cut-off is given here; in the data, active means inhibition above about 30%; inactive means below that, where a call was filed.
Further: 0% is about no effect.

Each molecule was assayed against D(2) dopamine receptor (Homo sapiens) (UniProt P14416) (assay: HTS Assay for Allosteric Antagonists of the Human D2 Dopamine Receptor: Primary Screen for Antagonists). Details: HEK293 TREx D2 cells, calcium flux, dopamine EC80; at 10 µM; stronger effect = higher value.
Chain of D(2) dopamine receptor (Homo sapiens) (P14416 whole entry, looked up): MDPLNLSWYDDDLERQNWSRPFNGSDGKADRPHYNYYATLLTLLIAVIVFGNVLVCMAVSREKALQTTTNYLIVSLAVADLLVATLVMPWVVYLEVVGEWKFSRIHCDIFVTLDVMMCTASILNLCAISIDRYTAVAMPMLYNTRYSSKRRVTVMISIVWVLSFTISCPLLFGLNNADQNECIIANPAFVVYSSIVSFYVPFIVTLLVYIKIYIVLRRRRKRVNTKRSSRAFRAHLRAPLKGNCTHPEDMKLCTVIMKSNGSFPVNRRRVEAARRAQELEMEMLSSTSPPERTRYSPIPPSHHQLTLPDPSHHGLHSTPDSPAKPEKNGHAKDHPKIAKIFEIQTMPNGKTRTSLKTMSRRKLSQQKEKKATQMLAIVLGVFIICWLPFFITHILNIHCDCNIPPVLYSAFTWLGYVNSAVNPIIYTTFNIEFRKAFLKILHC
How it was run: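 Dopamine at EC80 is the agonist stimulus; test compounds precede it by 180 s. Calcium flux read kinetically in a force-coupled, inducible HEK293 T-REx D2 cell line.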
For `Cc1ccc(S(=O)(=O)N2CCC(C(=O)OCC(=O)N(C)c3ccccc3)CC2)cc1C`, the inhibition was -7.26%. For `O=S(=O)(c1ccccc1)c1nc(-c2ccccc2)oc1NCCCN1CCOCC1`, the inhibition was 47.7% (active). With `COc1ccccc1/C=C/C=N/NC(=O)CN1CCN(Cc2ccccc2)CC1` the inhibition was -10.7%. For `COc1ccc(CNC(=O)C(C)NCc2ccccc2Cl)cc1` (stereo unspecified), the inhibition was 2.26%. In the case of `O=C(NCCC1CCCCN1S(=O)(=O)c1ccc(Cl)cc1)C(=O)NCc1ccco1` (stereo unspecified), the inhibition is reported as -13.3%. `Cc1ccc(/C=C/C(=O)OCC(=O)Nc2cccnc2Cl)cc1` gave an inhibition of 13%. In the case of `CC1CCCN(CC(O)COCc2ccccc2)C1` (stereo unspecified), the inhibition is reported as 10.7%. Molecule `O=C(Nc1ccccc1F)c1ccc(S(=O)(=O)N2CCCCCC2)cc1` has an inhibition of -10.1%. `CN(CC(=O)NC1CCN(Cc2ccccc2)CC1)S(=O)(=O)c1ccc(Cl)s1` was tested, and the inhibition was 68.5% (active). For `O=c1oc2ccc(C#CC3(O)CCCCC3)cc2cc1-n1cc(-c2ccsc2)nn1`, the inhibition was 2.59%. `Cc1ccc(NC(=O)C(C)OC(=O)Cc2c[nH]c3ccccc23)cc1S(=O)(=O)N1CCOCC1` (stereo unspecified) gave an inhibition of -4.91%. Work on `Cc1ccc(COC(=O)CN2C(=O)NC3(CCCC3)C2=O)cc1` yielded an inhibition of -1.94%. With `CN(C)C(=O)N=NC(=O)N(C)C` the inhibition was 6.75%. With `COc1cc(/C=C/C(=O)N2CCc3ccccc3C2)cc(OC)c1OC` the inhibition was -15.7%. `O=C(c1cc2ccccc2o1)N1CCN(S(=O)(=O)c2ccc(Cl)s2)CC1` gave an inhibition of 17.4%. For `O=C(Nc1ccccc1)C1CC(=O)n2c(nc3ccccc32)N1` (stereo unspecified), the inhibition was 33.6% (active). `CN1CCN(Cc2nc3cc(NC(=O)COc4ccc([N+](=O)[O-])cc4)ccc3n2C)CC1` showed an inhibition of -8.44%. `CN(C(=O)Cn1nnc(-c2ccc(F)cc2)n1)C1CCS(=O)(=O)C1` (stereo unspecified) showed an inhibition of 9.49%. In the case of `CC(C)C[C@H](NC(=O)Nc1cccc(C(F)(F)F)c1)C(=O)O`, the inhibition is reported as 7.87%. `O=C(NC(=S)N1CCN(Cc2ccccc2)CC1)c1ccccc1` was tested, and the inhibition was 31.2% (active). `CCN1CCCC1CNc1ncnc2c1[nH]c1ccc(F)cc12` (stereo unspecified) was tested, and the inhibition was 39.5% (active). Molecule `O=C(O)C(c1ccccc1)C1(O)CCCCC1` (stereo unspecified) has an inhibition of 2.2%. Molecule `CCN(CC)C(CNC(=O)CSc1nnnn1-c1cccc(F)c1)c1ccco1` (stereo unspecified) has an inhibition of -7.6%. For `O=C(c1ccc(Cl)cc1)c1ccc(OCC(O)CN2CCCCC2)cc1` (stereo unspecified), the inhibition was 11.7%. `CC(C(=O)Nc1ccc(S(=O)(=O)N2CCCC2)cc1)N(C)Cc1ccc(F)cc1` (stereo unspecified) was tested, and the inhibition was -65.3%. In the case of `CCc1nnc(NC(=O)c2ccc(S(=O)(=O)NC3CCCCC3)cc2)s1`, the inhibition is reported as -18.8%.
